Experimental data from PubChem BioAssay (NCI).
Compounds without any hit were thinned out: in the full panel of roughly 83,000, 20% have a hit.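 Compound tested at a single concentration for 48 hours in 96-well plates; a percent growth value below 10 was scored as active.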 A number with no mark means an inactive call. Calls of active or inactive are those of the source.

What follows are molecules tested on KM12 colon (assay: NCI-60 one-dose screen, 48 h (100 = growth as untreated, 0 = no growth, -100 = all killed)). Details: 10 µM unless noted.
Description: Growth inhibition of the KM12 human tumor cell line is measured as a screen for anti-cancer activity. Cells are grown in 96 well plates and exposed to the test compound for 48 hours. Compounds are tested at a single concentration, which is 10^-5 M for most compounds. The reported endpoint is percent growth (GI% or GIPRCNT), where numbers from 0 - 100% represent growth inhibition, and numbers from -100% - 0 represent cell death. For example, a value of 40 represents 60% growth inhibition. A value of 0 means no net growth occurred over the course of the experiment. A value of -40 indicates 40% of cells at the beginning of the experiment died by the end of the experiment. A value of -100 means all cells are dead at the end of the experiment.
NCI-60 Human Tumor Cell Lines Screen was performed using the standard one-dose NCI protocol, which is described in more detail at https://dtp.cancer.gov/discovery_development/nci-60/default.htm.
Compounds with GIPRCNT values below 10 were considered active. Activity score was based on GIPRCNT using the following formula: […]
Score is 0 for GIPRCNT values of 100 or above, 50 for GIPRCNT values of 0, and 100 for GIPRCNT values of -100.

Row | SMILES | growth
1 | COC(=O)c1nc(-c2ccccc2)oc1S(=O)(=O)Cc1ccccc1 | 96.4%
2 | N#C/C(=C\c1c(-c2ccccc2)[nH]c2ccccc12)C(N)=O | 47.9%
3 | O=C1/C(=C/c2cn(-c3ccccc3)nc2-c2ccccc2)SC(=S)N1C1CCCCC1 | 102%
4 | COc1cc2ncnc(Nc3ccc(F)c(Cl)c3)c2cc1OCC(=O)N1CCN(c2ccccc2)CC1 | 102%
5 | COc1ccc(F)cc1/C=C/C(=O)/C=C(/C=C/c1cc(F)ccc1OC)OB(F)F | 73.6%
6 | CCOC(=O)c1nn(-c2ccc(S(N)(=O)=O)cc2)c2nc(C)cc(=O)n12 | 102%
7 | COc1c(B(O)O)cccc1-c1cc(C)c2c(ccc3[nH]ncc32)n1 | 83.1%
8 | COc1cc(NS(=O)(=O)c2ccc(-c3cnc(C4CC4)o3)cc2)ccc1F | 20.7%
9 | CC/C(=C(/c1ccc(Cl)cc1)c1ccc(OCCN(C)C)cc1)c1ccc(Cl)cc1 | 56.6%
10 | Cc1ccc(Nc2cc(N)nc(N)n2)cc1Cl | 93%
11 | COc1cc2c(c(OC)c1OC)CCC(c1cccc(NC(=O)c3ccc(Br)cc3)c1)O2 (stereo not given) | 91.1%
12 | Fc1ccc(CNc2c3ccccc3nc3ccccc23)c(F)c1 | 60%
13 | O=C(NCc1ccc(Cl)cc1Cl)C1CCC(=O)N1c1cccs1 (stereo not given) | 101%
14 | Cc1cccc(/C=C/c2c(C(=O)/C=C/c3ccccc3)c(C)nc3ccccc23)c1 | -52.7% (active)
15 | N#CSc1c[nH]c2cccc(/C=C/C(=O)/C=C(/C=C/c3cccc4[nH]cc(SC#N)c34)OB(F)F)c12 | 11.7%
16 | CC(O)(c1ccccc1)C(c1ccccc1)C1CCCCN1 (stereo not given) | 104%
17 | CCCC/C(CC)=N\NS(=O)(=O)c1ccc([N+](=O)[O-])cc1 | 98.6%
18 | COC(=O)c1cc(N=C2NC(=O)/C(=C/C=C/c3ccccc3)S2)ccc1O | 23.1%
19 | C1CCC([PH+](C2CCCCC2)C2CCCCC2[PH+](C2CCCCC2)C2CCCCC2)CC1.[Au].[CH-]1CCCCC1C1CCCC[N-]1 (stereo not given) | -85.2% (active)
20 | Nc1[nH]n2cc(-c3ccccc3)nc2c1N=Nc1ccc(S(N)(=O)=O)cc1 | 33.3%

Row | SMILES | growth
21 | COc1ccc(-c2ccc(-c3ccc(C(=N)N)cc3)s2)cc1Cl | -73.2% (active)
22 | CCOC(=O)c1csc(NC(=O)COc2ccc(/C=C3\Oc4ccccc4C3=O)cc2)n1 | 88.7%
23 | COc1cc(C2c3cc(OC(C)=O)c(OC)cc3CC3C(=O)OCC32)ccc1OC(C)=O (stereo not given) | 117%
24 | COc1cc(-c2cncn2-c2ccc(-c3nc4ccc(F)cc4s3)cc2)ccc1F | 81.7%
25 | COc1ccc(/C=C(\C#N)n2nnc3cc(Cl)ccc32)cc1 | 5.89% (active)
26 | CCOC(=O)C/C(=N\Nc1cc(=O)[nH]c2ccc(Br)cc12)C(=O)OCC | 96%
27 | CC1=C2[C@@H](CC1)[C@]1(C)O[C@@](C(C)C)(C[C@H]1OC(=O)[C@H](C)O)[C@H]2OC(=O)/C=C/c1ccccc1 | 93.9%
28 | Clc1cccc(Nc2ncnc3ccc(-c4cnc5[nH]ccc5c4)cc23)c1 | 72.6%
29 | O=S(=O)(Nc1cc(F)cc(Cl)c1)c1ccc(-c2cnc(C3CC3)o2)cc1 | 29.4%
30 | O=C(O)CCN1C(=O)/C(=C/C(Cl)=C/c2ccccc2)SC1=S | 15.3%
31 | Cn1cc(-c2nonc2-c2cn(C)c3ccccc23)c2ccccc21 | 27.4%
32 | CCCCn1c(=O)[nH]c(N)c([C@@H]2c3c([nH]c(=O)n(CCCC)c3=O)Oc3ccc4ccccc4c32)c1=O | -44.1% (active)
33 | O=C(Nc1nc(-c2ccc(Cl)cc2)nc2c1sc(=S)n2-c1ccccc1)C(F)(F)F | 32.8%
34 | N=C(N)c1ccc(-c2ccc(-c3ccccc3)o2)cc1 | -80.3% (active)
35 | CCOC(=O)c1cc(C(=O)c2cc(OC)c(OC)c(OC)c2)n2ncccc12 | 20.8%
36 | O=C(Nn1c2c(sc1=NC1CC1)C(=O)c1ccccc1C2=O)c1cc2ccc1CCc1ccc(cc1)CC2 | 35.2%
37 | Cc1ccccc1/C=C/C(=O)c1cccc(OCCCOc2cccc(C(=O)/C=C/c3ccccc3C)c2)c1 | 95.4% [3 µM]
38 | NS(=O)(=O)c1ccccc1NC(=O)Nc1nc2ccccc2s1 | 104%
39 | Fc1cnccc1C1CC(c2ccc(N3CCNCC3)cc2)=NN1 (stereo not given) | 96.2%
40 | COc1ccc(C2=C(Br)C(=O)c3nc(C)ccc3C2=O)cc1 | 91.9%
